Some test systems named below: MOLT-4 leukemia; SR leukemia; RPMI-8226 leukemia; OVCAR-8 ovarian; OVCAR-5 ovarian; OVCAR-4 ovarian; SK-OV-3 ovarian; IGROV1 ovarian; OVCAR-3 ovarian; HS 578T breast; NCI/ADR-RES ovarian; T-47D breast; BT-549 breast; MDA-MB-435 melanoma; SW-620 colon; MCF7 breast; HCT-116 colon; HCC-2998 colon; KM12 colon.
What all share (test): NCI-60 one-dose screen, 48 h (100 = growth as untreated, 0 = no growth, -100 = all killed)
Common to all, as to settings: 10 µM unless noted

The panel holds about 83,000 compounds, 20% with a hit somewhere; the sample as a whole holds those more often.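 Note: values are percent growth. 100 is the growth of untreated cells, values between 100 and 0 indicate rising inhibition; between -100 and 0 indicates cell death.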 Unmarked numbers belong to inactive results. Active and inactive are the calls of the source. Rule for the calls: active = growth percent below 10; inactive = the rest.

Consider `C/C(=C\c1ccn(-c2ccc(N)cc2C(F)(F)F)n1)[C@@H]1C[C@@H]2O[C@]2(C)CCC[C@H](C)[C@H](O)[C@@H](C)C(=O)C(C)(C)[C@@H](O)CC(=O)O1`, for which the growth with MOLT-4 leukemia is 9.23% (active); in the experiment on SR leukemia it was 12.2%; with RPMI-8226 leukemia it was 5.57% (active); in the experiment on OVCAR-8 ovarian, 17.4%; in the experiment on OVCAR-5 ovarian, 24.1%; in the experiment with OVCAR-4 ovarian it was 69.7%. Moreover, the growth in the experiment with SK-OV-3 ovarian was 0.896% (active); with IGROV1 ovarian it was 43.5%; with OVCAR-3 ovarian, 12.5%; with HS 578T breast, -10.7% (active); in the experiment with NCI/ADR-RES ovarian it was 1.74% (active); in the experiment on T-47D breast, 39.1%. Further, the growth with BT-549 breast was 27%; in the experiment with MDA-MB-435 melanoma, -61.7% (active); in the experiment on SW-620 colon it was 23.9%; in the experiment on MCF7 breast, 16.4%; in the experiment on HCT-116 colon, 12.1%; in the experiment with HCC-2998 colon, 14.1%. Also, the growth with KM12 colon was 11.4%.

In the case of `CCc1ccccc1[C@@H]1C[C@]2(C)CCO[C@@H]2OO1`, the growth with MOLT-4 leukemia was 105%; in the experiment with SR leukemia, 102%; in the experiment with RPMI-8226 leukemia, 100%; with OVCAR-8 ovarian, 96%; in the experiment with OVCAR-5 ovarian it was 109%; in the experiment with OVCAR-4 ovarian, 96.3%. The growth was 107% in the experiment on SK-OV-3 ovarian; 108% in the experiment on IGROV1 ovarian; 113% with OVCAR-3 ovarian; 101% in the experiment on HS 578T breast; 105% in the experiment with NCI/ADR-RES ovarian; 101% with T-47D breast. The growth is 111% in the experiment on BT-549 breast; 109% with MDA-MB-435 melanoma; 102% in the experiment with SW-620 colon; 95.7% with MCF7 breast; 96.3% with HCT-116 colon; 93.7% in the experiment with HCC-2998 colon. In addition, the growth in the experiment on KM12 colon is 101%.

For `CC(=O)OC[C@]1(C)C=C2C(=O)[C@](C)(O)C3(CC3)C(C)=C2[C@H]1O`, the growth was 12.2% in the experiment with MOLT-4 leukemia; 9.64% (active) in the experiment on SR leukemia; 75.8% in the experiment with RPMI-8226 leukemia; -0.446% (active) with OVCAR-8 ovarian; -14.4% (active) in the experiment with OVCAR-5 ovarian; -9.54% (active) in the experiment with OVCAR-4 ovarian. Moreover, the growth is -40.4% (active) in the experiment with SK-OV-3 ovarian; -31.1% (active) in the experiment with IGROV1 ovarian; -29.4% (active) in the experiment with OVCAR-3 ovarian; -21.5% (active) in the experiment with HS 578T breast; -18.7% (active) with NCI/ADR-RES ovarian; -8.92% (active) in the experiment on T-47D breast. Further, the growth with BT-549 breast is -42.4% (active); in the experiment with MDA-MB-435 melanoma, -24.1% (active); in the experiment on SW-620 colon, 0.025% (active); with MCF7 breast, 1.05% (active); in the experiment with HCT-116 colon it was 0.12% (active); in the experiment with HCC-2998 colon, -59.8% (active). For the same compound, in the experiment on KM12 colon, the growth was 10.4%.

For the compound `Clc1cc(N2CC2)nc(N2CC2)n1`, the growth was 46.6% with MOLT-4 leukemia; 34.7% in the experiment with SR leukemia; 80.4% in the experiment with RPMI-8226 leukemia; 64.5% in the experiment with OVCAR-8 ovarian; 102% in the experiment on OVCAR-5 ovarian; 95.2% in the experiment on OVCAR-4 ovarian. Moreover, the growth in the experiment on SK-OV-3 ovarian is 71%; with IGROV1 ovarian, 109%; in the experiment on OVCAR-3 ovarian it was 107%; with HS 578T breast, 115%; in the experiment on NCI/ADR-RES ovarian it was 71.7%; in the experiment on T-47D breast, 87.3%. Besides, the growth in the experiment on BT-549 breast is 71.8%; in the experiment with MDA-MB-435 melanoma, 93.7%; in the experiment on SW-620 colon it was 61.6%; with MCF7 breast, 34.2%; in the experiment with HCT-116 colon, 64.9%; with HCC-2998 colon, 78.2%. For the same compound, the growth in the experiment with KM12 colon is 97.3%.

Regarding `CC[C@H](C)[C@H](NC(=O)[C@H]1CCCCN1C)C(=O)N(C)[C@H](C[C@@H](OC(C)=O)c1nc(C(=O)NC23CC(C(=O)OC)(C2)C3)cs1)C(C)C`, the growth in the experiment with MOLT-4 leukemia was 6.06% (active); with SR leukemia it was 0.833% (active); in the experiment on RPMI-8226 leukemia it was 25.6%; in the experiment on OVCAR-8 ovarian, 18.6%; with OVCAR-5 ovarian, 53.7%; with OVCAR-4 ovarian it was 42.7%. The growth with SK-OV-3 ovarian is 24.4%; with IGROV1 ovarian it was 32%; in the experiment on OVCAR-3 ovarian it was -18.6% (active); in the experiment with HS 578T breast, 27.5%; in the experiment with NCI/ADR-RES ovarian it was 10%; with T-47D breast, 64.4%. Also, the growth in the experiment on BT-549 breast was -39.2% (active); in the experiment on MDA-MB-435 melanoma, -14.1% (active); in the experiment with SW-620 colon, 39.4%; in the experiment on MCF7 breast, 12.1%; with HCT-116 colon, 5.83% (active); in the experiment on HCC-2998 colon it was 10.4%. Besides, the growth in the experiment on KM12 colon is 0.539% (active).

As for `Nc1ncnc2n[nH]nc12`, the growth is 86.4% in the experiment on MOLT-4 leukemia; 63.1% in the experiment with SR leukemia; 43.1% in the experiment on RPMI-8226 leukemia; 57.8% with OVCAR-8 ovarian; 59.3% in the experiment on OVCAR-5 ovarian; 57.6% in the experiment on OVCAR-4 ovarian. Moreover, the growth is 13.1% in the experiment with SK-OV-3 ovarian; 52.2% in the experiment on IGROV1 ovarian; 75.1% in the experiment on OVCAR-3 ovarian; 94.7% with HS 578T breast; 67.7% in the experiment on NCI/ADR-RES ovarian; 4.78% (active) with T-47D breast. Also, the growth with BT-549 breast is 89.8%; in the experiment on MDA-MB-435 melanoma, 75.1%; with SW-620 colon, 61.5%; with MCF7 breast it was 63.2%; with HCT-116 colon it was 65.1%; with HCC-2998 colon, 68.7%. The growth with KM12 colon was 70.4%.

As for `Nc1ccc(OCCNS(=O)(=O)c2cccc(S(=O)(=O)F)c2)c(Cl)c1`, the growth was 76.2% in the experiment with MOLT-4 leukemia; 93.3% in the experiment with SR leukemia; 80.4% in the experiment on RPMI-8226 leukemia; 115% with OVCAR-8 ovarian; 102% with OVCAR-5 ovarian; 64.1% with OVCAR-4 ovarian. Moreover, the growth is 87.1% with SK-OV-3 ovarian; 97.3% in the experiment on IGROV1 ovarian; 110% with OVCAR-3 ovarian; 93.6% with HS 578T breast; 101% in the experiment on NCI/ADR-RES ovarian; 102% in the experiment on T-47D breast. Also, the growth with BT-549 breast was 95.9%; in the experiment with MDA-MB-435 melanoma it was 98.2%; in the experiment on SW-620 colon, 106%; with MCF7 breast it was 85.3%; in the experiment with HCT-116 colon, 95.2%; with HCC-2998 colon it was 101%. Moreover, the growth with KM12 colon was 101%.

Consider `CC(=O)O[C@H]1C(=O)[C@@]2(C)[C@H]([C@H](OC(=O)c3ccccc3)[C@]3(O)C[C@H](OC(=O)[C@H](OC(=O)OC[C@@H]4COC(C)(C)O4)[C@@H](NC(=O)c4ccccc4)c4ccccc4)C(C)=C1C3(C)C)[C@]1(OC(C)=O)CO[C@@H]1C[C@@H]2O`, for which the growth in the experiment on MOLT-4 leukemia was 14.7%; in the experiment with SR leukemia, 25.5%; with RPMI-8226 leukemia, 5.35% (active); with OVCAR-8 ovarian, 16.5%; in the experiment with OVCAR-5 ovarian, 6.96% (active); in the experiment on OVCAR-4 ovarian it was 64.4%. For the same compound, the growth is 12.9% in the experiment with SK-OV-3 ovarian; 16.6% in the experiment on IGROV1 ovarian; 8.13% (active) with OVCAR-3 ovarian; 2.33% (active) in the experiment with HS 578T breast; 80.9% in the experiment with NCI/ADR-RES ovarian; 25.5% with T-47D breast. Also, the growth in the experiment with BT-549 breast is 12.5%; in the experiment on MDA-MB-435 melanoma it was -77.7% (active); in the experiment with SW-620 colon, 26.5%; in the experiment on MCF7 breast, 11%; in the experiment with HCT-116 colon it was 5.09% (active); with HCC-2998 colon, -4.98% (active). In the experiment with KM12 colon, the growth is 10.7%.

The record behind these values is PubChem BioAssay (NCI).
